Experimental findings from PubChem BioAssay (Tox21) are described below.

Calls of active or inactive are those of the source. Where a call stands in place of a potency, no number is given. The call rests on the fitted dose curve.

Acetylcholinesterase (Homo sapiens), sequence (P22303 whole entry, looked up): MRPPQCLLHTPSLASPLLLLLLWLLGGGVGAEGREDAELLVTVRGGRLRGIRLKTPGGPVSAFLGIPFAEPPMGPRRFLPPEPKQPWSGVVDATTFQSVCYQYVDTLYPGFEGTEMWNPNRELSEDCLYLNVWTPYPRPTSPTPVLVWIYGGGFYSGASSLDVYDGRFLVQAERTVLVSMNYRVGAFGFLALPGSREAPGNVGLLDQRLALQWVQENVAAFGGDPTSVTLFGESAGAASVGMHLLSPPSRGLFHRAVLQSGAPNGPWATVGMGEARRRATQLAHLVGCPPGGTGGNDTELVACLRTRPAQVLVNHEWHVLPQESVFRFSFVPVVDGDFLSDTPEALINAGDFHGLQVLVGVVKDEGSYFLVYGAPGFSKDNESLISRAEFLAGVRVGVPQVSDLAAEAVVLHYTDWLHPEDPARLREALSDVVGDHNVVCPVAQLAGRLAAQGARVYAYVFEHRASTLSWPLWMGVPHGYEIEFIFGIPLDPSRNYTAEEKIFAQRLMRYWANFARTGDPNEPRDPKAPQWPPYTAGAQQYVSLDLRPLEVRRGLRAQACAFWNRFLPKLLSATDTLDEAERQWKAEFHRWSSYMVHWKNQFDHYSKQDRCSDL

This test concerns the target Acetylcholinesterase (Homo sapiens) (UniProt P22303). As to the kind of experiment: Acetylcholinesterase (AChE) small molecule antagonists: enzyme-based qHTS assay with human liver microsomes (AID 1347399). Further: nearly all actives have a fitted effect of over 60% in size. The conditions noted are these: Potency: qHTS inhibition; outcome: qHTS inhibition; series mostly up to 115 µM. The method in brief: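 Recombinant human AChE (50 mU/mL in the enzyme mix) and human liver microsomes (0.25 mg/mL final) were preincubated with compound and NADPH (0.25 mg/mL final) for 30 min at 37 C. Acetylthiocholine/DTNB was then added; thiocholine was read colorimetrically after 10 min at room temperature.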
(In qHTS, concentration-response curves come from the screen itself.)
For the compound `OCC(CO)(CO)CO`, the Potency result is “inactive”.
`COc1ccccc1Oc1c(NS(=O)(=O)c2ccc(C(C)(C)C)cc2)nc(-c2ncccn2)nc1OCCO`: the Potency entry is “inactive”.
The entry for `C/C=C/c1ccc(OC)c(OC)c1` is “inactive”; for `O=C(Cl)c1ccc([N+](=O)[O-])cc1` it is “inactive”.
